Source: PubChem BioAssay
Active and inactive are the calls of the source. Unless noted, how the calls were made is not given here.

Columns and labels:
[1] = system: Wnt5a (protein binding on small-molecule microarray); assay: Wnt5a binders on small-molecule microarray, primary screen, biophysical, 635/667 nm fluorescence (AID 1142); settings: 635 nm fluorescence, higher = more signal;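 further: fluorescence read at 667 nm with signal to noise per printed feature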
[2] = cell viability in Huh7 cells, primary screen, cytotoxicity control for HCV replication inhibitor project, CellTiter-Glo luminescence, basal, 48 h (AID 1143); settings: Huh7 HCV replicon, higher = more signal, called active from +8 up or from −8 down;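 further: Huh7 hepatoma cells carrying a hepatitis C replication reporter with no stimulus; test concentration not given here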
[3] = P. aeruginosa biofilm formation inhibitors, primary screen, PAO1 strain, BacTiter-Glo luminescence, LB-PBS (AID 1144); settings: 12 h, higher = more signal
[4] = CREB reporter modulators without forskolin, primary screen, cell-based, PC12, CRE-LacZ reporter, unstimulated (AID 1145); settings: no forskolin, luminescence, 4.5 h, higher = more signal, called active from +8 up or from −8 down
[5] = CREB reporter modulators under forskolin, primary screen, cell-based, PC12, CRE-LacZ reporter, forskolin-stimulated (AID 1146); settings: luminescence, 4.5 h, higher = more signal, called active from +8 up or from −8 down;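 further: PC12 cells with 6xCRE LacZ reporter stimulated by forskolin 10 µM; beta-galactosidase reporter signal reflecting CREB driven transcription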
[6] = target: Streptavidin (Streptomyces avidinii) (UniProt P22629); assay: streptavidin binders on small-molecule microarray, primary screen, artefact control for SMM compound annotation, biophysical, 635/667 nm fluorescence (AID 1147); settings: streptavidin binding, higher = more signal;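 further: signal reflects streptavidin binding to arrayed compounds as a control protein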
[7] = small-molecule binders of probe aInhba, primary screen, biochemical, small-molecule microarray, 635/667 nm fluorescence (AID 1148); settings: higher = more signal;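 further: score merges 667nm spot fluorescence with signal-to-noise for antibody binding to printed compounds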
Torsin-1A (Homo sapiens) [8] = target: Torsin-1A (Homo sapiens) (UniProt O14656); assay: torsin A binders from cell lysate, primary screen, small-molecule microarray, wild-type, 635/667 nm (AID 1149); settings: COS7 hTOR1A-WT lysate, 635 nm fluorescence, higher = more signal
Torsin-1A (Homo sapiens) [9] = target: Torsin-1A (Homo sapiens) (UniProt O14656); assay: small-molecule binders of mutant TOR1A in lysate, primary screen, cell lysate, small-molecule microarray, COS7 lysate, 635/667 nm fluorescence (AID 1150); settings: COS7 hTOR1A mutant lysate, 635 nm fluorescence, higher = more signal;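 further: score pools 667 nm emission and signal to noise measuring lysate protein binding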
[10] = system: Sonic hedgehog protein (Shh); assay: small-molecule binders of Shh protein, primary screen, biochemical, small-molecule microarray, 635/667 nm fluorescence (AID 1151); settings: small-molecule microarray binding, 635 nm fluorescence; higher = more signal;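 further: Shh protein binding to compounds spotted on small-molecule microarray slides; score combines spot fluorescence intensity with signal-to-noise across triplicate slides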
[11] = E. coli DRC41 culture turbidity changes, primary screen, E. coli filamentation inducer project, strain DRC41, OD650, 48 h (AID 1152);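 further: E. coli MC1000 strain DRC41 lacking acrAB efflux pump and sulA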; settings: E. coli DRC41 (acrAB sulA), higher = more signal, called active from +8 up or from −8 down
[12] = small-molecule binders of probe aLefty1, primary screen, biochemical, small-molecule microarray, 635/667 nm fluorescence (AID 1153); settings: higher = more signal;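 further: score merges spot fluorescence with signal-to-noise ratio from the scanned slide images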
[13] = PSAC antagonists in infected red cells, primary screen, cell-based, P. falciparum Indochina, OD700, 1 h (AID 1154); settings: P. falciparum Indochina infected RBC osmotic lysis, higher = more signal, called active from +8 up or from −8 down
[14] = PSAC antagonists in infected red cells, primary screen, cell-based, P. falciparum Indochina, OD700, 2 h (AID 1155);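 further: lysis reports solute entry through the parasite surface anion channel PSAC; channel blockers reduce lysis of infected cells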; settings: P. falciparum Indochina infected erythrocytes, osmotic lysis OD700; higher = more signal, called active from +8 up or from −8 down
[15] = osmotic lysis modulators in infected erythrocytes, primary screen, PSAC antagonist project, cell-based, P. falciparum Indochina, OD700, 3 h (AID 1156); settings: higher = more signal, called active from +8 up or from −8 down
[16] = PSAC antagonists in infected red cells, primary screen, cell-based, P. falciparum Indochina, OD700, 18 h (AID 1157); settings: P. falciparum Indochina infected erythrocytes, osmotic lysis OD700, 18 h; higher = more signal, called active from +8 up or from −8 down
[17] = modulators of S6 phosphorylation in cells, primary screen, cell-based, A549, cytoblot, luminescence, serum-stimulated (AID 1158); settings: A549 phospho-S6 cytoblot, 5 h, higher = more signal;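 further: serum-stimulated A549 lung adenocarcinoma cells; signal is phosphorylated S6 detected by cytoblot immunostaining with HRP secondary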
[18] = target: NADPH oxidase 2 (Homo sapiens) (UniProt P04839); assay: NOX2-dependent H2O2 signal modulators, primary screen, NOX inhibitor project, cell-based, HEK293-NOX2, PMA-stimulated, Amplex Red fluorescence (AID 1159); settings: 45 min, higher = more signal, called active from +8 up or from −8 down; further: test concentration not given here
[19] = target: NADPH oxidase 4 (Homo sapiens) (UniProt Q9NPH5); assay: NOX4-dependent H2O2 signal modulators, primary screen, NOX inhibitor project, cell-based, HEK293-NOX4, tetracycline-induced, Amplex Red fluorescence (AID 1160); settings: 45 min, higher = more signal, called active from +8 up or from −8 down
[20] = target: NADPH oxidase 5 (Homo sapiens) (UniProt Q96PH1); assay: NOX5-dependent H2O2 signal modulators, primary screen, NOX inhibitor project, cell-based, HEK293-NOX5, Amplex Red fluorescence (AID 1161); settings: HEK293-NOX5, ionomycin, 45 min, higher = more signal
NADPH oxidase 5 (Homo sapiens), sequence (Q96PH1 whole entry, looked up): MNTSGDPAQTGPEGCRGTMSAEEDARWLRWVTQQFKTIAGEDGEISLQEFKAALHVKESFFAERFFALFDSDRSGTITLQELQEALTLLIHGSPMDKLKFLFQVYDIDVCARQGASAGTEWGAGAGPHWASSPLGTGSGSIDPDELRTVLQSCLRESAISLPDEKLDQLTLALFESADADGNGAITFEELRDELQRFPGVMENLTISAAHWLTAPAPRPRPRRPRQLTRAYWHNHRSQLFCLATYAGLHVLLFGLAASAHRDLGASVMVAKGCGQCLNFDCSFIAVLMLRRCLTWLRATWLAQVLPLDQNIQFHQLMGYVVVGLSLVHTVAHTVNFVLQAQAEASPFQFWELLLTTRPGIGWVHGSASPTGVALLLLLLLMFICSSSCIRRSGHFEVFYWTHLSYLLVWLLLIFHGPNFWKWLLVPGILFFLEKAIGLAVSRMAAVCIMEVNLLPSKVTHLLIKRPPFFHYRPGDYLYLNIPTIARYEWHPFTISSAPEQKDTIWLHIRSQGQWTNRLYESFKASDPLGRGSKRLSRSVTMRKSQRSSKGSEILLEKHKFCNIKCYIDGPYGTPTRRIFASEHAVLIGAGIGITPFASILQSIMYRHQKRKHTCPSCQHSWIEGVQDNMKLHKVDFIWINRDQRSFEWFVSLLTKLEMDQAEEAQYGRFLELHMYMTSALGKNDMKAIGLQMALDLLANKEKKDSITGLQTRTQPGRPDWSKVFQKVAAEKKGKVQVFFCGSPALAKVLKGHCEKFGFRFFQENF

Torsin-1A (Homo sapiens), sequence (O14656 whole entry, looked up): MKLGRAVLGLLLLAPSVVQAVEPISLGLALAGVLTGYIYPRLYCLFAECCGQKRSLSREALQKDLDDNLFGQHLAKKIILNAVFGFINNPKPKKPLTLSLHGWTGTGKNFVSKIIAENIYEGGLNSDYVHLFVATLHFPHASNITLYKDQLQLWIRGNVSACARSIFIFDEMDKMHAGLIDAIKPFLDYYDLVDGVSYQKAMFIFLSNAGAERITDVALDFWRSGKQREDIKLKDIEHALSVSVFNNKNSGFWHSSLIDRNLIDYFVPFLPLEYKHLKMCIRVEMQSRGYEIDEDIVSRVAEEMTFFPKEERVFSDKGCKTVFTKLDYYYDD
NADPH oxidase 4 (Homo sapiens), sequence (Q9NPH5 whole entry, looked up): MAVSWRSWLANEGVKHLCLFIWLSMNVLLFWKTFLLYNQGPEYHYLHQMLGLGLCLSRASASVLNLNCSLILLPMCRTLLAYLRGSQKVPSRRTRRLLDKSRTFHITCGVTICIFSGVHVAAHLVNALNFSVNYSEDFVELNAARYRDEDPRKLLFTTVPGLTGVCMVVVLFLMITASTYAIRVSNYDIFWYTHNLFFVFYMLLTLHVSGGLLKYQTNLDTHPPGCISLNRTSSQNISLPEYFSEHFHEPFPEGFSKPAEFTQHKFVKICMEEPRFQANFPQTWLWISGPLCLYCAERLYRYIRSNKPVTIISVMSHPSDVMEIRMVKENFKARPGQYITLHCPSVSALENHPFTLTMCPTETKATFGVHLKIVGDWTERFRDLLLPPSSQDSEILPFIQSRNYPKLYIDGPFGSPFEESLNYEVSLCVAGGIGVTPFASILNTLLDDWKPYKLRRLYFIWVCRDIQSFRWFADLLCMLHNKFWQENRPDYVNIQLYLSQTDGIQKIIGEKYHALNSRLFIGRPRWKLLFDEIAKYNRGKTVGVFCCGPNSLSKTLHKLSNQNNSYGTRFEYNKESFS
Streptavidin (Streptomyces avidinii), sequence (P22629 whole entry, looked up): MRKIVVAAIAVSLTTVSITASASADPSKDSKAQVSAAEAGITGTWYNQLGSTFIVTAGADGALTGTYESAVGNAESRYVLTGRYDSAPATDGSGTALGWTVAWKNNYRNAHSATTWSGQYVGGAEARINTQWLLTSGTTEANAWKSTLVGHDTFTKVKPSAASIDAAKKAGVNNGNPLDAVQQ
NADPH oxidase 2 (Homo sapiens), sequence (P04839 whole entry, looked up): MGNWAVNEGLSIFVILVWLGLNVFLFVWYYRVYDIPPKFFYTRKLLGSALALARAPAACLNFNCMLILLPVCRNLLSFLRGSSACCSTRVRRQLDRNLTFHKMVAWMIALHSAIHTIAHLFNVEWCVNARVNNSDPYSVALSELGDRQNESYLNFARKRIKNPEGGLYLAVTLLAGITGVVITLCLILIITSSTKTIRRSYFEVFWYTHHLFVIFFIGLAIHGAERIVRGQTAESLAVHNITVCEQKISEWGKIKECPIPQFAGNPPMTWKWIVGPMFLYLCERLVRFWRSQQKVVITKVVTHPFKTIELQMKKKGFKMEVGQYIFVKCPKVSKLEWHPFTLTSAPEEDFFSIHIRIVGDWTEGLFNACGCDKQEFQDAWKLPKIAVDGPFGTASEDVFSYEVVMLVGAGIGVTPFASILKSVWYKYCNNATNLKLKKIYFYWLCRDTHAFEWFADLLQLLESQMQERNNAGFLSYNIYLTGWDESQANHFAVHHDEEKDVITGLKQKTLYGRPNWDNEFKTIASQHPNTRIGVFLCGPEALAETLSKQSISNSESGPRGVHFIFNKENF

| SMILES | composite z-score [1] | z-score [2] | z-score [3] | z-score [4] | z-score [5] | composite z-score [6] | composite z-score [7] | composite z-score (Torsin-1A (Homo sapiens) [8]) | composite z-score (Torsin-1A (Homo sapiens) [9]) | composite z-score [10] | z-score [11] | composite z-score [12] | z-score [13] | z-score [14] | z-score [15] | z-score [16] | z-score [17] | z-score [18] | z-score [19] | z-score [20] |
| --- | --- | --- | --- | --- | --- | --- | --- | --- | --- | --- | --- | --- | --- | --- | --- | --- | --- | --- | --- | --- |
| COc1ccc([Si](C)(C)[C@@H]2[C@@H](CCO)O[C@]3(C(=O)N(Cc4ccc(N5C(=O)c6ccccc6Oc6ccccc65)cc4)c4ccccc43)[C@H]2C)cc1 | -0.355 | -7.17 (inactive) | -0.734 (inactive) | 2.5 (inactive) | 0.286 (inactive) | -0.132 | -0.179 | -1.04 | -0.949 | 0.0769 | -0.572 (inactive) | 0.0496 | 3.28 (inactive) | 1.99 (inactive) | -1.14 (inactive) | 1.26 (inactive) | 0.0148 | 0.0702 (inactive) | 1.63 (inactive) | 2.29 |
| O=C1c2ccccc2[C@](Cc2ccccc2I)(C(=O)NC2CC2)[C@H](c2ccc(CO)cc2)N1Cc1ccccc1Cl | 0.805 | -0.77 (inactive) | 0.167 (inactive) | 0.468 (inactive) | -0.159 (inactive) | 0.191 | 0.168 | 0.501 | 1.04 | 1 | -1.03 (inactive) | 0.44 | 8.39 (active) | 0.825 (inactive) | 2.82 (inactive) | 0.966 (inactive) | -0.283 | 0.717 (inactive) | 0.466 (inactive) | 0.739 |
| Cc1cc(C)c(C(O)C2C=CC3C(=O)N(c4ccccc4)C(=O)C3N2Nc2ccccc2)c(C)c1 (stereo not given) | 0.345 | 0.326 (inactive) | -1.38 (inactive) | -0.329 (inactive) | 0.501 (inactive) | 1.55 | 0.117 | 0.133 | 0.329 | 0.234 | -0.687 (inactive) | 0.157 | 1.72 (inactive) | 1.23 (inactive) | 0.244 (inactive) | 1.44 (inactive) | -0.824 | -1.56 (inactive) | -3.06 (inactive) | -3.17 |
| COC(=O)[C@@]1(Cc2ccccc2)[C@H]2c3cc(C(=O)N(C)C)n(Cc4ccc(O)c(OC)c4)c3C[C@H]2CN1C(=O)c1ccccc1 | 0.672 | -4.52 (inactive) | -0.886 (inactive) | -0.565 (inactive) | 0.883 (inactive) | 0.468 | 0.877 | 0.698 | 1.06 | -0.851 | -0.404 (inactive) | 0.774 | 2.41 (inactive) | -0.214 (inactive) | 0.158 (inactive) | -1.32 (inactive) | 1.67 | -4.69 (inactive) | -6.03 (inactive) | -6.08 |
| C=CCC(OC(C)=O)[C@@H]1[C@@H](N(Cc2cccc3ccccc23)C(=O)Cc2ccc(F)cc2)c2cc(OCCCO)ccc2N1C(=O)Cc1ccc(OC)cc1 (stereo not given in full) | -0.0124 | -0.627 (inactive) | -0.945 (inactive) | -0.579 (inactive) | -0.374 (inactive) | 0.227 | -0.102 | -0.149 | -0.137 | 0.309 | 1.44 (inactive) | 0.0789 | 0.922 (inactive) | -0.262 (inactive) | -0.0628 (inactive) | -0.545 (inactive) | 1.36 | -0.973 (inactive) | 0.113 (inactive) | 0.743 |
| CC(C)CN1C(=O)[C@@]2(Cc3ccccc31)c1ccccc1C(=O)N(Cc1ccccc1)[C@H]2c1ccc(CO)cc1 | -0.631 | 0.174 (inactive) | -0.221 (inactive) | -0.295 (inactive) | 0.378 (inactive) | -0.64 | -0.102 | -0.971 | -0.359 | -1.05 | -0.731 (inactive) | -0.702 | 0.0889 (inactive) | -0.719 (inactive) | 0.27 (inactive) | 0.157 (inactive) | 0.148 | 0.439 (inactive) | -0.348 (inactive) | -0.498 |
| CC(C)CNC(=O)[C@@]1(C)c2ccccc2C(=O)N(Cc2ccccc2)[C@H]1c1ccc(CO)cc1 | -0.368 | 0.0572 (inactive) | 0.789 (inactive) | 0.531 (inactive) | 0.172 (inactive) | -1.18 | -0.331 | -1.5 | -0.742 | -1.02 | -0.743 (inactive) | -0.16 | 3.11 (inactive) | 0.122 (inactive) | 0.709 (inactive) | 0.0589 (inactive) | 0.11 | -0.912 (inactive) | 0.0265 (inactive) | -1.13 |
| O=C1C[C@@](C(=O)O)(c2ccc([N+](=O)[O-])cc2)[C@@H](c2ccc(CO)cc2)N1CC12CC3CC(CC(C3)C1)C2 | 0.319 | -5.13 (inactive) | -1.03 (inactive) | -0.322 (inactive) | 0.351 (inactive) | 0.791 | -0.0759 | 0.734 | 0.949 | 1.76 | -0.146 (inactive) | 0.0041 | 6.47 (inactive) | 0.964 (inactive) | 2.67 (inactive) | 0.279 (inactive) | 0.469 | -0.545 (inactive) | -2.72 (inactive) | -1.01 |
